This is one part of the list. Values without a mark were called inactive. Rule as the data show it: active = activation above about 18%; inactive = the rest.

The nature of the assay: activation of mu-delta opioid heterodimer signal – cell-based, luminescence, counter-screen for HTR5A agonist project (AID 504913). The settings on record: U2OS counter-screen cells, complementation luminescence, 3 h; at 9.3 µM; active compounds read high. (The purpose of a counterscreen is to sort out artefacts and off-target activity.)

Take `CCCCCCCCCCCCn1ccc(=N)cc1`: the activation was 2.92%.

These data come from PubChem BioAssay AID504913 (The Scripps Research Institute Molecular Screening Center, 2011).
